This is a sample that favours compounds with a hit; in the whole collection about 10% have one here.
PLK1 PBD inh: PLK1 (human) polo-box domain binding inhibition; P53350; Plk1 PBD binding of FITC phosphopeptide, fluorescence polarization; Potency, µM, hits mostly inhibitors; 2.8% of 360,000 active; note: series mostly up to about 57 µM; nearly all actives have a fitted effect of over 65% in size
Target sequence (P53350 whole entry, looked up, the tested form may be a part): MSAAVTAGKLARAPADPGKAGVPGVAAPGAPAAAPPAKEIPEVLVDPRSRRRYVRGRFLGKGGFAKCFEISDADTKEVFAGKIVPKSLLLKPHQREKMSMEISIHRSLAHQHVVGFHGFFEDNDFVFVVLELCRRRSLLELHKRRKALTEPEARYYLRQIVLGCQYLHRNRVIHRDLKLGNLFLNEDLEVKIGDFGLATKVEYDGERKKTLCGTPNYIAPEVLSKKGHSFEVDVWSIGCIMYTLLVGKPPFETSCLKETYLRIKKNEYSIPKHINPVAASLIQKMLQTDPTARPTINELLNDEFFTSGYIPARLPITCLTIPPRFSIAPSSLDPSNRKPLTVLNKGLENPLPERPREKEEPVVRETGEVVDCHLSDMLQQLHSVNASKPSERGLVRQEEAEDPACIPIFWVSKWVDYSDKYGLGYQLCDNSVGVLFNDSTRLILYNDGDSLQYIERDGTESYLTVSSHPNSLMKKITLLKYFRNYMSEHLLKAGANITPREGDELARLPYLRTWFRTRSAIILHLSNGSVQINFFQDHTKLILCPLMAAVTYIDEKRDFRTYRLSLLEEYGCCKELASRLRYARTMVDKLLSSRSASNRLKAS
VDR inhibitor: vitamin D3 receptor (human) inhibition | P11473 | VDR-SRC2-3 peptide fluorescence polarization, 2 h | Potency, µM, most hits filed as inhibitors | 0.93% of 400,000 active | AID 504847
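Reagent solutions, kept cold and dark, are dispensed first; compounds are then pinned in at 23 nl, plates briefly spun, and incubated 2 h at ambient temperature. Inhibition of VDR–SRC2-3 peptide binding is read by fluorescence polarization.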
Sfp PPTase inh: inhibitors of Bacillus subtilis Sfp phosphopantetheinyl transferase; Q9F4F7; Biochemical Sfp PPTase activity, qHTS; Potency, µM, hits mostly inhibitors; 3.5% of 310,000 active; AID 1490;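 note: the enzyme is Sfp with the accession as filed and its product quenches rhodamine fluorescence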
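Step 1, compound plus 15 nM Sfp-PPTase, 15 min, room temperature. Step 2, add rhodamine-CoA (5 uM) and BHQ-2-YbbR (12.5 uM). Step 3, read 525/598 nm fluorescence at 0 and 30 min.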
CCT chaperon mod: changes cytosolic chaperonin activity; purified chaperonin ATPase assay, HTRF ADP detection, 30 min; activity change, % (test concentration not listed), hits read low; 0.3% of 360,000 active; in the data active = activity change below about -30%
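Enzyme 40 or 20 nM (batch-dependent) in Tris pH 7.4/KCl/MgCl2/DTT; cpd 76 uM single point; ATP 10 uM; 30 min 37 °C; Transcreener ADP HTRF detection, 30 min RT; ratio 665/615.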
Mm-Cpn inhibitor: inhibitors of Methanococcus maripaludis chaperonin TRiC (MmCpn); purified Mm-Cpn ATPase, ADP Transcreener TR-FRET; Potency, µM (series often up to 76.9 µM), hits mostly inhibitors; 0.031% of 330,000 active; note: nearly all actives have a fitted effect of over 80% in size
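Reaction buffer contained 30 mM Tris pH 7.4, 100 mM KCl, 5 mM MgCl2 and 1 mM DTT. Mm-CPN (25 nM final) hydrolysed 10 uM ATP over 30 min at 37°C; ADP was read by HTRF.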
G9a inh: inhibitors of human histone lysine methyltransferase G9a. Q96KQ7. G9a H3K9 monomethylation, AlphaScreen, 2 h. Potency, µM (top dose mostly 102 µM), actives largely listed as inhibitors. 8.8% of 350,000 active. AID 504332; note: nearly all actives have a fitted effect of over 75% in size
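Step 1: enzyme (final 20 nM) with compound, 15 min RT. Step 2: substrate peptide 500 nM and SAM 20 uM, 2 h RT. Step 3: anti-H3K9me1 antibody and AlphaScreen beads, 10 min, then plate read.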
A number is an active result; - = inactive; ? = inconclusive; . = no result given; [ ] = dose if it differs, or a comment. Unless noted, calls come from the whole dose curve; as a rule, active = well fitted curve in the direction sought with a large enough effect; inconclusive = small, poorly fitted or top-dose-only effect, or another doubt; inactive = no such curve, though single readings can be large; an effect the other way counts as inactive or inconclusive.

SMILES	PLK1 PBD inh	VDR inhibitor	Sfp PPTase inh	CCT chaperon mod	Mm-Cpn inhibitor	G9a inh
Cn1cccc1Cc1nnc(SCC(=O)NC2CCCCC2)n1CCc1ccccc1	-	?	-	-	-	45µM
NC(=S)N/N=C/c1ncc(C(F)(F)F)cc1Cl	-	?	25µM	-	-	-
CC(=O)c1ccc(NC(=O)Cn2cc(S(=O)(=O)Cc3ccccc3Cl)c3ccccc32)cc1	.	-	.	.	.	-
COc1ccc(C(C)=O)cc1COC(=O)c1cccnc1Cl	-	-	-	-	-	-
Cc1ccc(Cl)cc1N1CCN(C(=O)c2cc(S(=O)(=O)N3CCCC3)cn2C)CC1	.	-	.	.	.	-
CC(=O)N1CCc2cc(S(=O)(=O)NC(CC(C)C)C(=O)NCc3ccccc3Cl)ccc21 (configuration not stated)	.	-	.	.	.	-
COc1ccc(-c2nc(C#N)c(N3CCCCC3)o2)cc1	-	-	-	-	-	-[2.33 µM]
COc1ccc(S(=O)(=O)N2CC(=O)Nc3ccccc32)cc1C	-	-	-	-	-	-
O=C(CSc1ccc2nnc(-c3ccncc3)n2n1)Nc1ccc2c(c1)OCCO2	-	-	-	-	-	-
COc1ccc(C(=O)N2CCC[C@@]3(CCN(Cc4nccs4)C3)C2)cc1	.	-	-	.	.	-[12.7 µM]
Cc1ccc(/C=N/Nc2nncn2N)cc1	-	-	40µM	-	-	-[2.33 µM]
O=c1cc(O)n(-c2ccc(F)cc2)c(=S)[nH]1	-	-	?	-	-	31.6µM
CCOc1ccc(N2CC(C(=O)NCCc3ccc(S(N)(=O)=O)cc3)CC2=O)cc1 (configuration not stated)	-	-	-	-	-	25.1µM
CCOC(=O)C1/C(=N\O)CC(C)(O)C(C(=O)OCC)C1c1ccc(OC)c(OC)c1 (configuration not stated)	-	-	-	-	-	-
Cc1nc2cc(C(=O)O)ccc2n1-c1ccc(C(C)C)cc1	.	-	.	.	.	15.8µM
CC1=C(c2ccc(C(C)C)cc2)S(=O)(=O)NC1=NCc1ccccc1C	.	-	.	.	.	-
Cc1cccc(CCNC(=O)c2nc(-c3ccc(Cl)cc3)n3c2CCCCC3)c1	.	-	.	.	.	11.2µM
Cn1nnnc1SCCNCc1ccc(OCc2ccc(Cl)cc2)cc1	.	-	.	.	.	-
Cc1cc(NC(=O)C2CCCN(S(=O)(=O)c3cn(C)cn3)C2)ccc1Br (configuration not stated)	.	-	.	.	.	-[12.7 µM]
Cc1c(-n2c(-c3ccccc3Cl)n[nH]c2=S)c(=O)n(-c2ccccc2)n1C	-	-	?	-	?	44.7µM
O=S(=O)(NCc1ccc(F)cc1)c1ccc(N2CCCCS2(=O)=O)cc1	.	-	.	.	.	-
O=C(CC(c1ccc(F)cc1)c1ccco1)N1CCOCC1 (configuration not stated)	-	?	-	-	-	-
O=C(NNCS(=O)(=O)O)c1ccncc1	.	-	-	.	.	-[12.7 µM]
CCNS(=O)(=O)c1ccc(NC(=S)NCc2ccco2)cc1	-	-	-	-	-	14.1µM
Oc1ccccc1-c1cc(-c2ccco2)[nH]n1	-	-	-	-	-	14µM
SMILES	PLK1 PBD inh	VDR inhibitor	Sfp PPTase inh	CCT chaperon mod	Mm-Cpn inhibitor	G9a inh
COc1ccc(N2CCN(C(=O)CCc3ccc(S(=O)(=O)NCC(C)C)cc3)CC2)cc1	-	-	-	-	-	7.08µM
CC(C)CNC(C(=O)Nc1ccc([N+](=O)[O-])cc1Br)c1ccccc1 (configuration not stated)	-	-	?	-	-	6.3µM
O=C(CP(=O)(c1ccccc1)c1ccccc1)Nn1cnnc1	-	-	-	-53	-	-
COc1ccc(CN2CCN(S(=O)(=O)c3ccc(NC(C)=O)cc3)CC2)cc1OC	-	-	?	-	-	?
S=C(NN=Cc1ccccn1)N(Cc1ccccn1)Cc1ccccn1	-	-	.	-42.8	.	.
O=C(CSc1nnc(-c2ccncc2)n1Cc1ccco1)Nc1ccccc1F	-	-	-	-	-	-
O=C(NNS(=O)(=O)c1ccccc1)c1ccc([N+](=O)[O-])cc1	-	-	-	-	-	-
Nc1cc(N)nc(SCC(=O)Nc2ccc(Br)cc2Cl)n1	11µM	-	-	-	-	-
COC(=O)c1ccc(N=Nc2ccccc2)cc1	-	-	-	-	-	39.8µM
COc1ccc(C2C(C(=O)c3ccco3)=C(O)C(=O)N2CCc2ccccc2)cc1OC (configuration not stated)	-	-	-	-	-	50µM
CCOC(=O)c1ccc(CN(Cc2ccc(F)cc2)S(=O)(=O)c2ccc(F)cc2)cc1	.	-	.	.	.	-
CCOC(=O)c1ccc(N=c2sc(C(=O)OC)cc(=O)n2CCCN2CCOCC2)cc1	-	?	-	-	-	50µM
CCOC(=O)Cn1c2c(c(=N)c3c1CCC3)CCCC2	-	-	-	-	-	-
Cc1nn(-c2ccc(Cl)cc2)c(Cl)c1/C=N/NC(=O)c1ccc(NS(=O)(=O)c2cccs2)cc1	24µM	?	.	-	.	.
O=C(CCCn1c(=O)c2ccccc2n(CC(=O)Nc2cccc(Cl)c2)c1=O)NCc1ccc2c(c1)OCO2	.	-	.	.	.	-
COc1ccc(-c2nc(S(=O)(=O)c3ccc(Cl)cc3)c(NCc3ccccc3)o2)cc1	.	-	.	.	.	-
COc1ccc([C@H]2CC(=O)C=C(c3cccc(C(F)(F)F)c3)C2)cc1	27µM	?	.	-	-	-[0.501 µM]
O=C(NCc1ccc(Cl)cc1)c1csc(-c2cccnc2)n1	29.9µM	-	-	-	-	-
Cc1ccc(C)c(NC(=O)C(Sc2nnc(-c3cccs3)o2)c2ccccc2)c1 (configuration not stated)	?	-	-	-	-	79µM
COc1ccc(Oc2cc(Cl)nc(N)n2)cc1	-	-	-	-	-	50µM
Cn1nnc(NC(=S)NC(=O)Cc2ccccc2)n1	-	-	-	-	-	2.82µM
O=C(Nc1ccc(Nc2ccccc2)cc1)c1c(F)c(F)c(F)c(F)c1F	-	-	-	-	-	.
N#C/C(=C(/O)C(Cl)(Cl)Cl)c1nc2ccccc2[nH]1	-	-	-	-	-	-
O=C(Cc1ccccc1)N/N=C/c1ccccn1	-	-	.	-	.	.

Compound activity: PubChem BioAssay, National Center for Advancing Translational Sciences (NCATS)
